In PubChem BioAssay AID588499 (NMMLSC, 2011) one finds inhibition data, which are given here for 24 compounds.

Hit rate of the full screen: of about 360,000 compounds, about 610 (0.17%) were called active. Inconclusive results (about 2%) are left out. This is one part of a sample in which actives are shown more often than they occur. No stated cut-off is given here; in the data, active means inhibition above about 30%; inconclusive means no clear call, values can overlap the other calls; inactive means below that.

In this test the test system is Botulinum neurotoxin type A light chain protease (Clostridium botulinum A str. ATCC 3502). The experiment in a line: BoNT/A light chain protease inhibitors, primary screen, biochemical, flow cytometry, MLPCN library (AID 588499). Further: plate controls were buffer without enzyme for full effect and enzyme alone for no effect. As to conditions: multiplex microsphere protease substrate cleavage, at 10 µM, active compounds read high.
Turning to `O=c1c2[nH]c3ccc(Cl)cc3c2ncn1Cc1ccccn1`, the inhibition was 1% (inactive).
`CC(C)c1nc(CNC(=O)CC2C(=O)NCCN2Cc2cccc(F)c2F)cs1` (centres undefined): the inhibition was 0% (inactive).
In the case of `CCc1nc2c(OCC(=O)C(C)(C)C)cccn2c1N(C)C(=O)c1ccccc1F` it was -0.5% (inactive).
To `COC(=O)[C@]12CCCCC=C1N(CCC1=CCCCC1)C(=O)[C@H](CC(=O)NCC1CCCCC1)C2` belongs 0% (inactive); to `Cc1ccc(NC(=O)COc2ccc(-n3ccnc3)cc2)cc1Cl`, -0.5% (inactive).
In the case of `C[C@H](CO)N1C[C@H](C)[C@@H](CN(C)C(=O)C2CCCCC2)OCc2cnnn2CCCC1=O` it was -0.2% (inactive).
Consider `COC(=O)C[n+]1cccc2ccccc21`, for which the inhibition is 28.6% (inactive).
To `O=C(CNC(=O)c1ccccc1F)c1ccc(Br)cc1` belongs 0.8% (inactive).
In the case of `COC(=O)c1ccc2nc(-c3ccc(OC)c(OC)c3)c(Cc3ccccc3)n2c1` it was 3% (inactive); in that of `CCOc1ccc(-n2c(SCC(=O)OC)nc3sc4c(c3c2=O)CCN(C)C4)cc1`, 26.5% (inactive); in that of `Cc1onc(-c2ccccc2Cl)c1C(=O)N(Cc1ccc(N(C)C)cc1)C(C)C`, -3.2% (inactive).
In the case of `CC(=NNC(=S)N1CCCCCC1)c1ccccn1` it was 32.5% (active); in that of `Cc1nn(-c2ccc(F)cc2)c(Cl)c1/C=C(/CCC(=O)O)c1nc2ccccc2s1`, -0.5% (inactive).
Consider `C=C1C(=O)[C@]23C[C@H]1CCC2[C@@]1(C)C(C[C@@H]3O)[C@](C)(C(=O)O)CC[C@@H]1O` (some centres undefined), for which the inhibition was 0.1% (inactive).
As to `C#CCNC(=O)C[C@@H]1C[C@@]2(C(=O)OCC)CCCC=C2N(Cc2ccco2)C1=O`, the inhibition is -1.2% (inactive).
To `CCC(Cc1ccccc1)NC(=O)C1CCCCC1` (centres undefined) belongs 0.2% (inactive); to `CCOc1ncccc1C(=O)OCC(=O)NC1CC1`, -0.4% (inactive); to `O=C(COC(=O)CC1CC2CCC1C2)NC(=O)NC1CCCC1` (centres undefined), 0.7% (inactive).
In the case of `CNC(=O)Nc1cc(C(C)(C)C)no1`, the inhibition was 0% (inactive).
In the case of `N#Cc1ccc(N2Cc3ccccc3/C2=N/C(=O)Nc2ccc(Cl)cc2)cc1` it was -0.1% (inactive); in that of `Cc1cc([N+](=O)[O-])nn1Cc1ccc(F)cc1`, -0.3% (inactive); in that of `O=c1[nH]snc1-c1c(Cl)cccc1Cl`, -0.7% (inactive).
In the case of `Cc1ccc2nc(-c3ccccc3)c(CC3CCCCC3)n2c1` it was 1.4% (inactive); in that of `Cc1cccc(N(CC(=O)Nc2ccc(-c3nc4ccc(C)cc4s3)cc2)S(C)(=O)=O)c1`, -0.9% (inactive).
